Data: the supplement of paper PMC6555819

Experiments:
Assay in all cases: PBM binding z-score (relative to random genomic background probes); higher = stronger binding; sequences stand for … in GC…GCGATTGACAGCGTAGAATGAAGG
[1] = tested on: FXR:RXRa (NR concentration 270 nM, RXRa partner concentration 90 nM)
How it was run: (§1)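 Each nuclear receptor dimer, without ligand, was incubated for 1 h on custom Agilent 4×180K protein-binding microarrays. Binding was detected with antibodies against each partner (one per run), and scanned fluorescence was regression-normalized. The binding z-scores are referenced to random human genomic background probes.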

[2] = tested on: LXRa:RXRa (NR concentration 270 nM, RXRa partner concentration 90 nM)
How it was run: as §1

[3] = tested on: LXRa homodimer (NR concentration 270 nM)
How it was run: as §1

[4] = tested on: LXRb:RXRa (NR concentration 270 nM, RXRa partner concentration 90 nM)
How it was run: as §1

[5] = tested on: LXRb homodimer (NR concentration 270 nM)
How it was run: as §1

[6] = tested on: PPARa:RXRa (NR concentration 270 nM, RXRa partner concentration 90 nM)
How it was run: as §1

[7] = tested on: PPARg:RXRa (NR concentration 180 nM, RXRa partner concentration 90 nM)
How it was run: as §1

[8] = tested on: PPARg:RXRa 270nM:90nM, anti-RXR (NR concentration 270 nM, RXRa partner concentration 90 nM)
How it was run: as §1

[9] = tested on: PPARg:RXRa 30nM:10nM, anti-RXR (NR concentration 30 nM, RXRa partner concentration 10 nM)
How it was run: as §1

[10] = tested on: PPARg:RXRa 90nM:30nM, anti-RXR (NR concentration 90 nM, RXRa partner concentration 30 nM)
How it was run: as §1

[11] = tested on: PPARg:RXRa DBDmut IVT, anti-RXR (DBD mutation: RXRa K156A/R161A, NR concentration 270 nM, RXRa partner concentration 90 nM)
How it was run: as §1

[12] = tested on: PPARg:RXRa IVT, anti-PPARg (NR concentration 270 nM, RXRa partner concentration 90 nM)
How it was run: as §1

[13] = tested on: PPARg DBDmut:RXRa IVT, anti-PPARg (DBD mutation: PPARg1 K132A/R137A, NR concentration 270 nM, RXRa partner concentration 90 nM)
How it was run: as §1

[14] = tested on: PPARg DBDmut IVT, anti-PPARg (DBD mutation: PPARg1 K132A/R137A, NR concentration 270 nM)
How it was run: as §1

[15] = tested on: PPARg homodimer (NR concentration 180 nM)
How it was run: as §1

[16] = tested on: PXR:RXRa (NR concentration 270 nM, RXRa partner concentration 90 nM)
How it was run: as §1

[17] = tested on: PXR homodimer (NR concentration 270 nM)
How it was run: as §1

[18] = tested on: RARa:RXR (NR concentration 270 nM, RXRa partner concentration 90 nM)
How it was run: as §1

[19] = tested on: RARa homodimer (NR concentration 270 nM)
How it was run: as §1

[20] = tested on: RARb:RXRa (NR concentration 270 nM, RXRa partner concentration 90 nM)
How it was run: as §1

Sequence | PBM binding z-score [1] | PBM binding z-score [2] | PBM binding z-score [3] | PBM binding z-score [4] | PBM binding z-score [5] | PBM binding z-score [6] | PBM binding z-score [7] | PBM binding z-score [8] | PBM binding z-score [9] | PBM binding z-score [10] | PBM binding z-score [11] | PBM binding z-score [12] | PBM binding z-score [13] | PBM binding z-score [14] | PBM binding z-score [15] | PBM binding z-score [16] | PBM binding z-score [17] | PBM binding z-score [18] | PBM binding z-score [19] | PBM binding z-score [20]
ATCTCCAGGTAACAAGTTCAGTGAAAGAGAGGAC | 1.08 | 1.37 | 0.906 | 0.805 | 1.22 | 0.983 | 0.944 | 1.21 | 0.66 | 0.891 | 0.841 | 1.17 | 1.63 | 1.37 | 1.7 | 1.73 | 2.04 | 1.05 | 1.49 | 1.76
TGAATTAGGTTAAAGATCAGGGAACGTGGCGTCG | 0.694 | 0.724 | 0.0716 | 0.548 | 0.342 | 4.09 | 6.76 | 7.47 | 5.99 | 8.06 | 6.08 | 5.63 | 0.86 | 1.43 | 1.58 | 0.403 | 0.276 | 1.12 | 1.04 | 1.19
TTACGAAGGTGAGCTGAGGTCGTTGATCCAACTC | 2.65 | 1.46 | -0.333 | 0.8 | -0.914 | 1.52 | 0.0154 | 0.637 | -0.115 | 0.0816 | 0.758 | 1.28 | -0.294 | -0.134 | 0.215 | 5.29 | 0.95 | 1.56 | -0.794 | 1.79
CCTCGGAGGACAGAAGGACAGAGCTGTCCGCTTT | -0.348 | -0.559 | -0.63 | -0.942 | -0.907 | -0.733 | -0.176 | -0.854 | -1.07 | -0.86 | -0.418 | -0.913 | -0.956 | -1.82 | -0.605 | -0.689 | -0.621 | -0.66 | -0.614 | 0.716
CCTTACGGGTCACTCCAAGTTATAGCATCGGAGT | 4.3 | 4.77 | 0.264 | 2.99 | 0.193 | 4.54 | 3.18 | 3.68 | 1.12 | 2.66 | 3.33 | 3.23 | 0.816 | 0.0314 | 3.25 | 2.57 | 0.296 | 3.32 | 1.47 | 3.56
GCTGCTAGGTCAACTGACGGTCAGCTAAAGCTCG | 4.79 | 3.96 | 1.36 | 2.5 | 0.152 | 3.92 | 2.88 | 3.37 | 0.824 | 2.14 | 5.14 | 4.49 | 0.437 | -0.0795 | 4.42 | 2.08 | -0.874 | 4.58 | 1.05 | 4.56
CGTCCAAGGTCAAAGGTCAGTGAGGAGATGACGG | 8.06 | 7.01 | 4.05 | 6.21 | 1.86 | 7.08 | 10.8 | 8.98 | 8.09 | 9.57 | 4.27 | 5.57 | 0.435 | -0.522 | 6.24 | 7.08 | 2.54 | 8.87 | 5.49 | 5.85
ATATGTAGGTTAGCTGGGGCCATTCAGACTAGGC | 0.601 | 1.15 | 0.0611 | 0.901 | 0.197 | 2.55 | 3.09 | 2.56 | 0.952 | 2.06 | 6.72 | 5.67 | 1.64 | 1.69 | 1.13 | 2.87 | 0.538 | 1.33 | 0.314 | 1.21
TGAATGAGGTTAAAGATCAGGGTACGTGGCGTCG | 2.96 | 2.35 | -0.149 | 1.67 | 0.353 | 4.43 | 5.59 | 6.33 | 4.71 | 6.42 | 2.05 | 3.93 | 1.21 | 0.291 | 1.09 | 2.14 | -0.073 | 3.31 | -0.532 | 2.21
ATATGTAGGTTAAGGGTCATTCACGTTGGTTCGC | 5.72 | 4.91 | 2.96 | 4.5 | 1.26 | 6.49 | 11.8 | 9.66 | 9.95 | 11.2 | 7.26 | 8.08 | 3.39 | 2.65 | 4.43 | 4.79 | 0.957 | 5.91 | 1.47 | 3.54
CCTCGTTGGTCAAGGTCACACACGCTATAGGTAC | 4.27 | 4.25 | 2.8 | 3.8 | 1.08 | 4.07 | 2.47 | 3.17 | 0.974 | 2.24 | 1.3 | 2.58 | 1.08 | -0.102 | 3.26 | 4.25 | 1.82 | 4.63 | 2.69 | 4.18
CCGACTGGGGCAAAGGTTACCCTACTCAGTACGA | 1.55 | 1.36 | 0.204 | 1.69 | -1.04 | 4.95 | 10.4 | 8.13 | 8.18 | 9.15 | 4.37 | 5.45 | -0.494 | -0.866 | 0.732 | 1.9 | -0.0869 | 3.02 | -0.235 | 2.1
TGAATGAGGTTGAAGATCAGGGAACGTGGCGTCG | 0.0849 | 0.195 | -0.576 | -0.271 | 0.232 | 0.989 | 1.11 | 2.33 | 0.813 | 1.97 | -0.653 | 0.294 | 0.451 | 0.38 | -0.432 | -0.193 | -0.315 | 0.257 | -0.208 | 0.206
CCTAGTTGGTCAAGGTCAAACACGCTATAGGTAC | 5.04 | 4.62 | 3.57 | 4.52 | 1.24 | 4.81 | 3.13 | 3.93 | 1.16 | 3.04 | 2.18 | 3.37 | 0.444 | 1.42 | 3.34 | 4.48 | 3.25 | 4.41 | 2.79 | 4.19
